# Only some compounds are listed: those with a hit (about 3% of all), similar ones and a draw of the others.
# Mtb FBA inh = inhibits M. tuberculosis FBA enzyme; P9WQA3; purified M. tuberculosis FBA, fluorescence read-out; inhibition, % at 1 µM; hit rate 2.3% among 360,000; AID 588726; in the data active = inhibition above about 27%;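 note: 0% = vehicle and 100% = reference inhibitor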
# Target sequence (P9WQA3 whole entry, looked up): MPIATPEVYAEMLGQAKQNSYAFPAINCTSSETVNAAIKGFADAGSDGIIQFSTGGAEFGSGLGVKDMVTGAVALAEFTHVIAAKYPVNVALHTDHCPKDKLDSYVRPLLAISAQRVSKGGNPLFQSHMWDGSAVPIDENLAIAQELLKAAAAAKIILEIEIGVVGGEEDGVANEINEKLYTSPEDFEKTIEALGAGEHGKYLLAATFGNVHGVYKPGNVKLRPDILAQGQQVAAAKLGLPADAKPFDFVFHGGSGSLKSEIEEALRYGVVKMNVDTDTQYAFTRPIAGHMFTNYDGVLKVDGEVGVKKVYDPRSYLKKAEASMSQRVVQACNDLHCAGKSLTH
# BH1578 lux ind = quorum light induction in luxS cqsA deficient V. cholerae | V. cholerae BH1578 lux reporter, luminescence, 6 h | activation, % at 18.7 µM | hit rate 0.16% among 350,000; in the data active = activation mostly above about 9.7%, no sharp cut-off
# BioA inh = inhibitors of Mycobacterium tuberculosis BioA enzyme. purified M. tuberculosis BioA enzyme, plate reader. inhibition, % at 9.99 µM. hit rate 0.096% among 360,000; in the data active = inhibition above about 40%
# GDH-TPI inh = GDH-TPI coupled enzyme inhibition counter-screen. GDH-TPI coupled enzyme counterscreen, NADH absorbance. inhibition, % at 4.8 µM. hit rate 1.2% among 360,000. AID 588335; in the data active = inhibition above about 30%;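 note: 0% = DMSO wells and 100% = wells lacking the enzyme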
# * hit, by the source's call; i = inactive; x = no result shown; + = active, no number.
SMILES,Mtb FBA inh,BH1578 lux ind,BioA inh,GDH-TPI inh
CCNC(=O)[C@@H]1[C@@H](CO)[C@@H]2Cn3c(ccc(/C=C/c4ccccc4)c3=O)[C@@H]2N1C(=O)C1CC1,x,x,-1,x
COc1cccc(C(=O)Nc2ccccc2NC(=O)c2cccc(OC)c2)c1,-1,-1,1,6
CC(=O)c1sc(NC(=O)CS(=O)(=O)c2ccc(F)cc2)nc1C,0,28*,x,20
Cn1nnnc1NCc1cccc(Cl)c1,3,2,0,2
COc1ccc(C(=O)NCCCN2CCOCC2)cc1OC,5,0,0,0
CCCN1C[C@H](C)[C@@H](OC)CN(C)C(=O)c2ccc(NC(=O)c3ccccc3)cc2OC[C@H]1C,x,x,1,x
N#Cc1c(N)n(-c2ccc(C(=O)O)cc2)c2nc3ccccc3nc12,+,0,0,20
COc1ccc(-c2cc(=NCC(=O)O)c3ccccc3o2)cc1,+,-1,x,28
O=C(Nc1cccc2ccccc12)ON=C1CCCCC1,116*,i,0,-4
COC(=O)/C=C1\S/C(=N/N=C/c2ccco2)NC1=O,-8,1,5,33*
COc1ccc(C(=O)N/C(=C\c2cn(C)c3ccccc23)C(=O)N2CCOCC2)cc1,2,0,-3,32*
NC(=O)CN(c1ccc(Cl)cc1)S(=O)(=O)c1ccccc1,2,0,x,4
CC(=O)Nc1ccc(NC(=S)NC(=O)/C=C/c2ccco2)cc1,2,i,-4,6
O=C(C[C@@H]1CC[C@@H](NC(=O)Nc2ccc3c(c2)OCO3)[C@@H](CO)O1)NCc1ccccc1,x,x,-1,x
Cc1cc(C(=O)Nc2cccc3c2O[C@@H](CN(C)C(=O)Nc2ccc(C(F)(F)F)cc2)[C@H](C)CN([C@@H](C)CO)C3=O)n(C)n1,x,x,-1,x
CSc1nsc(SCC(=O)N2CCN(c3ccccc3)CC2)n1,135*,-2,4,-2
O=S(=O)(Nc1nc2ccccc2nc1NCc1ccco1)c1cccs1,6,-1,0,32*
O=C(N/N=C/c1ccc2c(c1)OCO2)c1ccc(Br)o1,-2,i,x,47*
C=CCNC(=S)N/N=C/c1ccc(-c2cc(Cl)ccc2Cl)o1,-4,x,-1,27
CCOC(=O)c1cccc(NC(=O)CCc2nnc3ccc(N4CCCCC4)nn23)c1,+,-1,-2,11
CC(C)(C)c1ccc(/C=N/Nc2ccc(C(=O)O)cc2)cc1,-3,0,0,42*
CCOC(=O)c1c(N)n(CCOC(=O)c2cccs2)c2nc3ccccc3nc12,173*,-1,3,18
Oc1ccc(C(=S)N2CCCCC2)cc1,-3,x,-1,-6
COc1ccc(-c2nnn(CC(=O)Nc3ccc4c(c3)OCCO4)n2)cc1OC,2,i,1,4
Cc1ccc(S(=O)(=O)Nc2ccc3c(c2)C(=O)N([C@@H](C)CO)C[C@H](C)[C@@H](CN(C)C)OCCCC[C@@H](C)O3)cc1,x,x,-2,x
SMILES,Mtb FBA inh,BH1578 lux ind,BioA inh,GDH-TPI inh
CC(=NOC(=O)C1CCCCC1)c1nccs1,3,0,-1,51*
Cc1ccc(S(=O)(=O)Nc2cccc3c2O[C@@H](CN(C)C(=O)Nc2ccc4c(c2)OCO4)[C@@H](C)CN([C@@H](C)CO)C3=O)cc1,x,x,1,x
COc1ccccc1NC(=O)N[C@@H]1C=C[C@H](CC(=O)N2CCC(Cc3ccccc3)CC2)O[C@H]1CO,x,x,-4,x
COc1ccc(NC(=O)N[C@@H]2CC[C@H](CCNC(=O)c3ccccc3F)O[C@@H]2CO)cc1,x,x,1,x
O=c1/c(=C/c2ccco2)sc2n1CN(c1ccccc1)CN=2,-3,-3,0,32*
COc1ccc(-c2cn3nc(C)c(C)nc3n2)cc1OC,0,i,5,-2
COCc1c(C(=O)N/N=C/c2c[nH]c3ccccc23)nnn1-c1nonc1N,2,0,-5,44*
COc1ccc(/C=N/NC(=O)c2ccc(C)nc2)cc1O,1,0,2,33*
COc1ccc(/C=C/C(=O)NC(=S)Nc2ccc(S(=O)(=O)Nc3cc(C)on3)cc2)cc1,0,0,0,35*
Cn1cc(C(=O)N/N=C/C=C/c2ccccc2)ccc1=O,-4,i,1,40*
CCCc1cc(=O)oc2c(CN3CCCC3)c(O)c(Cl)cc12,+,0,-2,22
CO[C@H]1CN(C)C(=O)c2cc(NS(=O)(=O)CC(F)(F)F)ccc2OC[C@@H](C)N(Cc2ccccn2)C[C@H]1C,x,x,-2,x
Cc1cccn2c(=O)c3cc(C(=O)NC4CCCC4)c(=N)n(CCCN4CCOCC4)c3nc12,141*,0,1,-1
C[C@@H]1CN([C@@H](C)CO)C(=O)Cc2cc(NC(=O)Nc3ccccc3)ccc2O[C@H]1CN(C)C(=O)Nc1ccc(C(F)(F)F)cc1,x,x,-2,x
O=C1C2CCCN2C(=S)N1C1CCCCC1 (centres undefined),3,0,1,-3
O=C(O)c1cccc2c1C(=O)c1ccc(-c3ccc(OC(F)(F)F)cc3)cc1S2(=O)=O,2,i,-1,32*
C[C@H]1CCCCO[C@H](CN(C)C(=O)Nc2ccc3c(c2)OCO3)[C@@H](C)CN([C@@H](C)CO)C(=O)c2cc(NS(=O)(=O)c3ccccc3)ccc2O1,x,x,-1,x
CCS/C(N)=N/N=C/c1cc(C)ccc1O,2,-12,x,23
Cc1cccc2cc(C#N)c(NCCNC(=O)NC3CCCCC3)nc12,4,i,1,0
NS(=O)(=O)c1ccc(N2N=C(c3ccccc3)CC2c2cccc(Cl)c2)cc1 (centres undefined),178*,-1,-3,19
CCOC(=O)C(NC(=O)CCC(=O)Nc1ccc(S(N)(=O)=O)cc1)C(O)c1ccccc1 (centres undefined),x,6,0,x
Cc1ccc(C(=O)N/N=c2\oc3ccccc3cc2C(N)=O)cc1,1,i,-1,0
Cn1cc(C(=O)OCC(=O)NC2CCCCC2)c2ccccc21,4,1,-4,8
C[C@@H]1CN([C@H](C)CO)C(=O)c2cc(NC(=O)Cn3cnnn3)ccc2O[C@H]1CN(C)C(=O)Nc1ccc(C(F)(F)F)cc1,x,x,3,x
Cc1noc(C)c1NC(=O)Nc1ccc2c(c1)C(=O)N([C@@H](C)CO)C[C@@H](C)[C@@H](CN(C)S(=O)(=O)c1ccccc1)OCCCC[C@@H](C)O2,x,x,2,x
COc1ccc(/C(O)=C(\C#N)c2nc3ccccc3n2C)cc1OC,-4,i,3,51*
CC(C)Cn1c(N)c(S(=O)(=O)c2cccs2)c2nc3ccccc3nc21,142*,x,0,23
CC1CCN(c2oc(-c3ccccc3Cl)nc2C#N)CC1,20,1,4,27
